Experiment [1] deals with XIP peptide (Xip251-270) binding. Description: XIP fragment 251-270 binding compounds – biochemical, small-molecule microarray, fluorescence 635/667 nm, 0.1 µg/mL protein, primary screen (AID 1182). The settings on record: fluorescent protein binding, 635 nm, higher = more signal, called active from +8 up or from −8 down.
Experiment [2] has as its system XIP peptide (Xip251-270). The experiment is described as follows: compounds binding XIP fragment 251-270 – biochemical, small-molecule microarray, fluorescence 635/667 nm, 0.5 µg/mL protein, primary screen (AID 1183). The settings on record: fluorescence 635 nm, higher = more signal.
Experiment [3] is described as follows: blood-stage malaria parasite viability loss – strain 3D7, DAPI fluorescence, 100 nL, primary screen (AID 1184).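 Further: parasites grown inside human red blood cells in medium with human serum.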 The settings on record: P. falciparum 3D7 growth, 3 d, higher = more signal.
In experiment [4] the target is Homeobox protein Hox-A13 (Mus musculus) (UniProt Q62424). Description: disruptors of Hoxa13 oligonucleotide interaction – biochemical, fluorescence polarization, labeled oligonucleotide, primary screen (AID 1185). The following applies: Hoxa13:DNA binding, 15 min, higher = more signal, called active from +8 up or from −8 down.
Experiment [5] in a line: blockers of DNA damage checkpoint Chk1 activation – imaging, HeLa, hydroxyurea, phospho-Chk1 antibody, percent positive cells, primary screen (AID 1186). The following applies: hydroxyurea-induced phospho-Chk1 immunofluorescence imaging, higher = more signal.
Experiment [6] can be described thus: blockers of DNA damage checkpoint Chk1 activation – imaging, HeLa, hydroxyurea, phospho-Chk1 nuclear intensity, primary screen (AID 1187). The following applies: hydroxyurea-induced phospho-Chk1 immunofluorescence imaging, higher = more signal.

Calls of active or inactive are those of the source. Unless noted, how the calls were made is not given here.

Sequence of Homeobox protein Hox-A13 (Mus musculus) (Q62424 whole entry, looked up): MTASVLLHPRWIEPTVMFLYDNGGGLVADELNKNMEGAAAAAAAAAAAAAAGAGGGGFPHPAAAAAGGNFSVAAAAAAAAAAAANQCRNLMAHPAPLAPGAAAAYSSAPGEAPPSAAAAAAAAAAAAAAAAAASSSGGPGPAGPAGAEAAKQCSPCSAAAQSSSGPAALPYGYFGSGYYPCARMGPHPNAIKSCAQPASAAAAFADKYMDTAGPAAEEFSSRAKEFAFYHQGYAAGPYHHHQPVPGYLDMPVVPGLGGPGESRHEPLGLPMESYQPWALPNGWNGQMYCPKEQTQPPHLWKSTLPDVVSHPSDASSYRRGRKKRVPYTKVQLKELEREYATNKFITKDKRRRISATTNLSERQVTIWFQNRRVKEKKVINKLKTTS

Regarding `O=c1cccc(-c2ccc(F)cc2)o1`, the results for the composite z-score in experiment [1] and in experiment [2] were -0.133 (inactive) and 0.472, respectively. Besides, the z-score is 1.07 in experiment [3], -0.287 (inactive) in experiment [4], 0.454 (inactive) in experiment [5] and 0.606 (inactive) in experiment [6].
With `O=C1C2C=CC(C(O)c3cc(C(F)(F)F)cc(C(F)(F)F)c3)N(Nc3ccccc3F)C2C(=O)N1c1ccccc1` (configuration not stated), the composite z-score in experiment [1] was 1.22 (inactive); in experiment [2] it was 0.481. The z-score was 0.915 in experiment [3], -2.39 (inactive) in experiment [4], 0.563 (inactive) in experiment [5] and 0.544 (inactive) in experiment [6].
Take `C=C/C=C/[C@@H]1C(=C)CN([C@@H](Cc2ccccc2)C(=O)OC)[C@H]1[C@@H](O)Cc1ccccc1`: the composite z-score in experiment [1] is 0.661 (inactive); in experiment [2] it was 0.58. Besides, the z-score is 0.135 in experiment [3], -1.8 (inactive) in experiment [4], -0.176 (inactive) in experiment [5] and 0.221 (inactive) in experiment [6].
In the case of `C=CCNC(=O)[C@@H]1[C@H]2C(=O)O[C@H](c3ccccc3)[C@H](c3ccccc3)N2[C@H](c2ccc(O)cc2)[C@@]12C(=O)Nc1ccc(C#CCC(C(=O)OC)C(=O)OC)cc12`, the composite z-score was 1.03 (inactive) in experiment [1] and 0.729 in experiment [2]. Also, the z-score in experiment [3] is -1.84; in experiment [4] it was -2.97 (inactive); in experiment [5], -0.267 (inactive); in experiment [6] it was -0.625 (inactive).
Take `COc1cc(NN2C(C(O)C3CCCCC3)C=CC3C(=O)N(c4ccccc4)C(=O)C32)cc(OC)c1OC` (configuration not stated): the composite z-score in experiment [1] is 1.15 (inactive); in experiment [2], 0.751. Further, the z-score in experiment [3] was -0.495; in experiment [4] it was -4.43 (inactive); in experiment [5], 0.0699 (inactive); in experiment [6] it was -0.253 (inactive).
`CN(C)C(=O)[C@@]1(Cc2ccccc2)COC(c2ccc(OCCCO)cc2)=N1`: the composite z-score is 0.205 (inactive) in experiment [1] and 0.845 in experiment [2]. Also, the z-score in experiment [3] is -0.627; in experiment [4] it was -6.02 (inactive); in experiment [5], -1.01 (inactive); in experiment [6], -1.03 (inactive).
In the case of `C=CCC(OC(C)=O)[C@@H]1[C@@H](N(Cc2cc3ccccc3o2)C(=O)c2ccc(-c3ccccc3)cc2)c2cc(OCCCO)ccc2N1C(=O)Cc1ccc(OC)cc1` (some centres not stated), the figures for the composite z-score in experiment [1] and in experiment [2] were 0.112 (inactive) and 0.0332, respectively. In addition, the z-score is -0.846 in experiment [3], -1.8 (inactive) in experiment [4], 0.754 (inactive) in experiment [5] and 0.0035 (inactive) in experiment [6].
With `CC(C)(C)OC(=O)CC[C@]12N=C(c3ccc(OCCCO)cc3)O[C@H]1c1ccccc1N(Cc1ccccc1)C2=O`, the composite z-score in experiment [1] is -0.326 (inactive); in experiment [2] it was 0.802. The z-score in experiment [3] was -2.21; in experiment [4] it was -0.817 (inactive); in experiment [5], -0.022 (inactive); in experiment [6] it was 0.363 (inactive).
As for `COCCOC(=O)N1C(=O)[C@@]2(c3cc(C#CC4=CCCCC4)ccc31)[C@H](C(=O)N1CCCCCCC1)[C@H]1C(=O)O[C@H](c3ccccc3)[C@H](c3ccccc3)N1[C@@H]2c1ccc(OCCO)cc1`, the composite z-score in experiment [1] is -0.404 (inactive); in experiment [2] it was 0.56. The z-score is -2.01 in experiment [3], -15.8 (active) in experiment [4], 0.0039 (inactive) in experiment [5] and -0.192 (inactive) in experiment [6].
For `C=CCNC(=O)[C@@H]1[C@H]2C(=O)O[C@H](c3ccccc3)[C@H](c3ccccc3)N2[C@H](c2ccc(O)cc2)[C@@]12C(=O)N(C(=O)OCCOC)c1ccc(C#CCCO)cc12`, the composite z-score in experiment [1] is 2.07 (inactive); in experiment [2] it was 0.749. The z-score in experiment [3] is 1.05; in experiment [4], -3.19 (inactive); in experiment [5] it was 0.116 (inactive); in experiment [6] it was -0.365 (inactive).
Consider `CCCC=C(CCC)[C@@H](NS(=O)(=O)c1cccc2cccnc12)c1ccc(-c2ccccc2)cc1`, for which the results for the composite z-score in experiment [1] and in experiment [2] were -0.356 (inactive) and 0.604, respectively. In addition, the z-score in experiment [3] was -0.831; in experiment [4] it was -0.807 (inactive); in experiment [5] it was 0.483 (inactive); in experiment [6], 0.309 (inactive).
In the case of `COCCCNC(=O)[C@@H]1c2ccccc2C(=O)N(C2Cc3ccccc3C2)[C@H]1c1ccc(CO)cc1`, the composite z-score in experiment [1] is -0.295 (inactive); in experiment [2], 0.583. Besides, the z-score in experiment [3] is -0.804; in experiment [4] it was -2.44 (inactive); in experiment [5], -0.533 (inactive); in experiment [6], -0.726 (inactive).
Regarding `COc1ccc(NC(=O)O[C@H]2[C@@H]3OC(=O)[C@H](Cc4cccc(Br)c4)C/C=C/C[C@@H](Cc4cccc(Br)c4)C(=O)O[C@H]3[C@@H](OC)O[C@@H]2CO)cc1`, the composite z-score in experiment [1] was 1.25 (inactive); in experiment [2] it was 0.369. For the same molecule, the z-score in experiment [3] was -1.6; in experiment [4], -1.86 (inactive); in experiment [5], 0.0003 (inactive); in experiment [6], 0.0972 (inactive).
Regarding `COc1cc2c(cc1OC)CN(C(=O)[C@@H]1[C@H]3C(=O)O[C@H](c4ccccc4)[C@H](c4ccccc4)N3[C@H](c3ccc(O)cc3)[C@@]13C(=O)Nc1ccc(C#CCCO)cc13)CC2`, the composite z-score in experiment [1] is 1.33 (inactive); in experiment [2], 0.723. Also, the z-score in experiment [3] is -1.16; in experiment [4], -2.6 (inactive); in experiment [5] it was 0.189 (inactive); in experiment [6], 0.28 (inactive).
Take `CN1C(=O)[C@@H]2[C@@H](CC(COc3ccccc3)=C([C@H](O)CCc3ccccc3)[C@@H]2CO)C1=O`: the values for the composite z-score in experiment [1] and in experiment [2] were -0.221 (inactive) and 0.365, respectively. Moreover, the z-score in experiment [3] was -0.0804; in experiment [4], -6.39 (inactive); in experiment [5], -1.25 (inactive); in experiment [6], -1.34 (inactive).
With `C=CCNC(=O)[C@H]1[C@@H]2C(=O)O[C@@H](c3ccccc3)[C@@H](c3ccccc3)N2[C@@H](c2ccc(O)cc2)[C@]12C(=O)N(C(=O)OCCOC)c1ccc(C#CCC(C(=O)OC)C(=O)OC)cc12`, the composite z-score in experiment [1] is 2.8 (inactive); in experiment [2], 0.761. For the same molecule, the z-score in experiment [3] is -2.07; in experiment [4], -0.414 (inactive); in experiment [5] it was -0.0546 (inactive); in experiment [6], -0.0093 (inactive).
As to `CC(C)c1ccc(NN2C(C(O)Cc3ccccc3)C=CC3C(=O)N(c4ccccc4)C(=O)C32)cc1` (configuration not stated), the figures for the composite z-score in experiment [1] and in experiment [2] were -0.0839 (inactive) and 0.655, respectively. The z-score is -0.0057 in experiment [3], -2.98 (inactive) in experiment [4], 0.656 (inactive) in experiment [5] and 0.37 (inactive) in experiment [6].

The values are drawn from PubChem BioAssay.
